The record followed here is PubChem BioAssay (EPA / NIEHS).

The nature of experiment [1]: IUF_NPC4_neurite_area_120hr: Leibniz Research Institute for Environmental Medicine (IUF) 120-hour Neuronal Morphology Assay for Neurite Area (NPC4) (AID 2284305). In a few lines: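 Neurite area (pixels, nuclei excluded) of TUBB3-positive neurons from hNPC spheres differentiating 5 days under continuous exposure at 37 C, 5% CO2. High-content imaging; loss of signal versus DMSO control across 7 concentrations.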

Experiment [2] can be described thus: IUF_NPC2-5_cytotoxicity_72hr: Cytotoxicity Assessment at 72 hours in the Leibniz Research Institute for Environmental Medicine (IUF) Neural Progenitor Cell Migration and Differentiation Assay for Cytotoxicity (NPC2-5) (AID 2284306).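 Note: LDH release into supernatant measured by resorufin fluorescence marking membrane damage.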 An outline of the steps:
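Membrane-integrity cytotoxicity at 72 h, read as LDH-driven resorufin fluorescence in supernatant. hNPC spheres from fetal cortex differentiate on coated plates in N2 medium, 37C, 5% CO2; seven serial compound concentrations plus solvent control (DMSO ≤0.1%).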

Experiment [3] in a line: IUF_NPC2-5_cytotoxicity_120hr: Cytotoxicity Assessment at 120 hours in the Leibniz Research Institute for Environmental Medicine (IUF) Neural Progenitor Cell Migration and Differentiation Assay (NPC2-5) (AID 2284307).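 For AC50: LDH released into supernatant as membrane damage marker via resorufin fluorescence.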 An outline of the steps: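 Human fetal (GW 16-19) neural progenitor spheres (0.3 mm) plated on poly-D-lysine/laminin in N2 differentiation medium, exposed 120 h with half-medium renewal at day 3; 7 concentrations plus solvent control, DMSO ≤0.1%. LDH release in supernatant read by resorufin fluorescence.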

Experiment [4] in a line: IUF_NPC2-5_cell_number_120hr: Cell Number Assessment at 120 hours in the Leibniz Research Institute for Environmental Medicine (IUF) Neural Progenitor Cell Migration and Differentiation Assay (NPC2-5) (AID 2284308; active = hit-call score of the fitted dose curve at least 0.9, where 1 is the maximum; inactive = score below 0.9;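 note: count of Hoechst-stained nuclei in migration zone around plated human neural progenitor spheres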). In a few lines:
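Human fetal neural progenitor spheres (0.3 mm) plated on poly-D-lysine/laminin in N2 differentiation medium, exposed five days across 7 concentrations with half-medium refresh at day 3. Hoechst-positive nuclei counted in migration area at 120 h, relative to DMSO.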

The nature of experiment [5]: IUF_NPC2-5_viability_120hr: Viability Assessment at 120 hours in the Leibniz Research Institute for Environmental Medicine (IUF) Neural Progenitor Cell Migration and Differentiation Assay (NPC2-5) (AID 2284312; active = hit-call score of the fitted dose curve at least 0.9, where 1 is the maximum; inactive = score below 0.9). In a few lines:
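Alamar blue resorufin fluorescence read after 5 days of differentiation, with compound present from day 0 and replenished at day 3. Primary hNPC spheres on laminin-coated plates, 37C; seven concentrations plus solvent control, fitted against DMSO.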

Experiment [6] can be described thus: CCTE_Mundy_HCI_iCellGluta_NOG_NeuriteLength: CCTE's Neurite Outgrowth Assay in iCellGluta cells for Neurite Length, Mundy Lab (AID 2284318). In a few lines:
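Automated high-content imaging of betaIII-tubulin (Alexa Fluor-488) and Hoechst-stained cells gave neurite length, normalized to the DMSO baseline.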

For the next experiment, the system named is IYD (gene 389434). Nature of the experiment: CCTE_GLTED_hIYD: CCTE's human Iodotyrosine Deiodinase (xIYD) Inhibition Assay, Great Lakes Toxicology and Ecology Division (GLTED) Lab (AID 2284317).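 Note: cell-free human IYD enzyme made in baculovirus insect cells; iodide freed from monoiodotyrosine measured by cerium arsenite color change at 420 nm.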 In a few lines:
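Iodide liberated from monoiodotyrosine by baculovirus-expressed human IYD over 3 h was determined colorimetrically (Sandell-Kolthoff, 420 nm) after Dowex separation; inhibition is loss of signal versus DMSO.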

Experiment [7] in a line: VALA_TUBHUV_Antagonist_CellCount: Viability Assessment in the VALA Sciences human Umbilical Vein Endothelial Tubule Formation (TUBHUV) Antagonism Assay (AID 2284310). In a few lines: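 Read-out is imaged cell count after nuclear and CD31 staining, fitted against 0.1% DMSO vehicle. Compounds were added for 3 days, in 10 ng/ml VEGF assay medium, to HUVEC–HDF co-cultures pre-grown 3 days.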

Experiment [8] is described as follows: VALA_MIGHUV2_WoundArea: VALA Sciences human Umbilical Vein Endothelial Cell Migration (MIGHUV) Assay, Area of Scratch Wound after Recovery (AID 2284316). In a few lines: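 Wound-area endpoint read by fluorescence imaging of Hoechst-stained nuclei after a 24 h recovery period following scratch of HUVEC monolayers (9000 cells/well). Chemicals dosed within 30 min post-scratch, triplicate 6-point series, 0.1% DMSO vehicle; Cytochalasin D positive control.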

Experiment [9] is described as follows: CCTE_Deisenroth_5AR_NBTE_donor: CCTE's 5alpha-reductase NanoBRET Target Engagement Assay […], Deisenroth Lab (AID 2284319; active = hit-call score of the fitted dose curve at least 0.9, where 1 is the maximum; inactive = score below 0.9). Particulars: actives raise or lower the signal. In a few lines:
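In this secondary endpoint, donor luminescence from SRD5A2-NanoLuc in transfected HEK293T flags artifacts. Test chemical (10 nM - 29.9 uM) is present five hours, tracer the last two; mock-tracer wells run plate-matched; data fitted bidirectionally against DMSO.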

Results filed as inconclusive are left out. Active and inactive are the calls of the source. Rule for the calls, unless noted: active = hit-call score of the fitted dose curve at least 0.9, where 1 is the maximum; inconclusive = response in the unintended direction; inactive = score below 0.9.

What is called AC50 is the concentration giving half of the maximal activity seen. As to `CCOP(=O)(OCC)Oc1nc(Cl)c(Cl)cc1Cl`, the result in experiment [1], in experiment [2], in [4] and in experiment [5] was inactive. Further, in experiment [3], the AC50 was 0.169 µM (active).
Take `CNC(=O)Oc1cccc2ccccc12`: the half-maximal activity concentration (AC50) in experiment [1] was 10 µM (active). In addition, the compound was classed as inactive in experiment [2], in [3], in experiment [4], in experiment [5] and in experiment [6].
As for `CC(C)NC(=O)N1CC(=O)N(c2cc(Cl)cc(Cl)c2)C1=O`, the result in the experiment with IYD (gene 389434) was inactive.
Consider `CC(C)Oc1cccc(NC(=O)c2ccccc2C(F)(F)F)c1`, for which the compound was called inactive in the experiment with IYD (gene 389434).
Take `CCNC(=O)NC(=O)C(C#N)=NOC`: the result in [1], in experiment [2], in [3], in [4], in [5] and in experiment [6] was inactive.
Take `COCc1cnc(C2=NC(C)(C(C)C)C(=O)N2)c(C(=O)O)c1` (stereo not drawn): the compound was classed as inactive in [7] and in experiment [8].
In the case of `O=C1C2CC=CCC2C(=O)N1SC(Cl)(Cl)Cl` (stereo not drawn), the compound was classed as inactive in experiment [9].
On the same count and under the same terms, under `CC1(C)CCC(=Cc2ccc(Cl)cc2)C1(O)Cn1cncn1` (stereo not drawn) stands “inactive”.
Consider `COC(=O)N(C(=O)N1CO[C@@]2(C(=O)OC)Cc3cc(Cl)ccc3C2=N1)c1ccc(OC(F)(F)F)cc1`, for which the compound was classed as inactive in [2], in experiment [3], in [4], in experiment [5] and in experiment [6].
With `OC(c1ccc(Cl)cc1)(c1ccc(Cl)cc1)C(Cl)(Cl)Cl`, the concentration at half-maximal activity (AC50) with IYD (gene 389434) was 100 µM (active).
With `CC1(C)C(C=C(Cl)Cl)C1C(=O)OC(C#N)c1cccc(Oc2ccccc2)c1` (stereo not drawn), the call in [1], in experiment [2], in experiment [3], in experiment [4], in experiment [5] and in experiment [6] was inactive.
For `COP(=S)(OC)SCn1nnc2ccccc2c1=O`, the call in [1], in [2], in experiment [3], in experiment [4], in experiment [5] and in [9] was inactive. Further, the AC50 in experiment [6] was 21.9 µM (active).
With `N#CN=C1SCCN1Cc1ccc(Cl)nc1`, the result in experiment [1], in experiment [2], in [3], in [4], in experiment [5] and in experiment [6] was inactive.
